Assay results: PubChem BioAssay (NCATS)
Unmarked numbers belong to inactive results. The source made the active and inactive calls. Calls come from the whole dose curve; as a rule, active = well fitted inhibition curve with a large enough effect; inconclusive = small, poorly fitted or top-dose-only effect; inactive = flat fitted curve, though single readings scatter.

system: Nanoluciferase (engineered Oplophorus gracilirostris luciferase); test: Primary Nanoluciferase (NLuc) qHTS assay for identification of artifact compounds. (AID 1845222); conditions: NLuc-conditioned medium, Nano-Glo luminescence, 5 min; series mostly up to 54.1 µM; activity, negative = inhibition: at the top concentration;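 for activity, negative = inhibition: NLuc secreted into diluted conditioned medium of S16 cells; 0% = DMSO and -100% = no enzyme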
Method in brief: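 qHTS format, against NLuc in S16 cell-conditioned medium. Nano-Glo substrate 1:100 was added after 15 min at room temperature. Luminescence was taken after a further 5 min.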
Potency is the fitted concentration of half-maximal effect.

SMILES | activity, negative = inhibition | Potency
C/C=C(/C)C1C=CC2CC(C)CC(C)C2C1/C(O)=C1\C(=O)NC(CC(C)(O)C(=O)O)C1=O (stereo not drawn) | -13.3% [at 25.7 µM] | 
CS[C@]1(CO)C(=O)N2[C@H]3C(=CC=C[C@@H]3O)C[C@@]2(SC)C(=O)N1C | 2.28% | 
COc1ccc2c3c4n(c2c1)[C@@H](C=C(C)C)OOC(C)(C)C[C@@H]4N1C(=O)[C@@H]2CCCN2C(=O)[C@]1(O)[C@H]3OCC=C(C)C | -0.209% [at 25.7 µM] | 
CC1=CC2/C=C(\C)CCCC(O)/C=C/C(=O)OC23C(=O)NC(CC(C)C)C3C1C (stereo not drawn) | 0% | 
C=CC(C)(C)c1[nH]c2c(CC=C(C)C)cc(CC=C(C)C)cc2c1C[C@@H]1NC(=O)[C@H](C)NC1=O | 3.09% | 
COc1cc(O)c2c(c1)/C=C/C[C@@H](O)[C@@H](O)C(=O)CCC[C@H](C)OC2=O | -2.32% | 
CC(=O)O[C@H]1CC[C@H]2[C@@H]3CC[C@H]4CC(=O)C=C(C)[C@]4(C)[C@H]3CC[C@]12C | -3.78% | 
COc1cc(N2CCN(C)CC2)ccc1N | -13.5% | 
COCC(C(=O)OC1CC2CCC(C1)N2C)c1ccccc1 (stereo not drawn) | 0% | 
N#CC(O[C@@H]1O[C@H](CO)[C@@H](O)[C@H](O)[C@H]1O)c1ccccc1 (stereo partly drawn) | -0.531% | 
CC[C@H]1C2CC3[C@@H]4N(C)c5ccccc5[C@]45C[C@@H]([C@H]2[C@H]5O)N3[C@H]1O | 2.8% | 
NC(=O)c1ncn2c1CN=C(c1ccccc1Br)c1cc(F)ccc1-2 | -4.97% | 
Cc1c(N2C(=O)[C@@H]3[C@H](O)CCN3C2=O)ccc(C#N)c1Cl | 2.81% | 
CC(=O)O[C@@H]1[C@H]2CC[C@H]3[C@@](C)(O)[C@@H]4C[C@H](O)C(C)(C)[C@@]4(O)[C@H](O)C[C@@]13C[C@@]2(C)O | 2.42% [at 25.7 µM] | 
CC(=O)N1N=C(c2ccc(N)cc2)c2cc3c(cc2C[C@H]1C)OCO3 | -7.09% | 
COC(=O)[C@]12CCCC(C)(C)C1CCc1cc(C(C)C)c(O)c(O)c12 (stereo partly drawn) |  | 18.6 µM (active)
COc1ccc(CN(C(=O)[C@@H](N)Cc2c(C)cc(C(N)=O)cc2C)[C@@H](C)c2ncc(-c3ccccc3)[nH]2)cc1C(=O)O | -0.285% | 
C=CC/C=C\C/C=C\CCCCCCCc1cc(O)cc(O)c1 | -13.2% | 
CN1C2CCC1CC(OC(=O)N1Cc3ccccc3NC1=O)C2 (stereo not drawn) | 0% | 

SMILES | activity, negative = inhibition | Potency
COC(=O)CC1CC2(C(=O)c3c(O)cccc3C2(O)C(=O)OC)C(C)O1 (stereo not drawn) | 1.59% | 
c1cncc(OC[C@@H]2CCN2)c1 | 3.31% | 
Cc1c(Cl)c(OCC(=O)N2CCN(C)CC2)nc2sc(C(=O)NC3CC3)c(N)c12 | -5.48% | 
CN1CCc2cc3c(cc2C1C1OC(=O)c2c1ccc1c2OCO1)OCO3 (stereo not drawn) | 4.62% | 
C#CCO[C@H]1CN2CCC1CC2 | 2.52% | 
CC1CCCC(O)CC(=O)Cc2cc(O)cc(O)c2C(=O)O1 (stereo not drawn) | 1.47% | 
COc1ccsc1CNCC[C@@]1(c2ccccn2)CCOC2(CCCC2)C1 | -1.36% | 
C1=C(c2cnc[nH]2)c2ccsc2CC1 | -18.5% | 
CC1=CC2(O)/C=C/C(C)(O)C(O)C(O)/C=C/C(=O)OC23C(=O)NC(CC(C)C)C3C1C (stereo not drawn) | -2.35% [at 25.7 µM] | 
C/C=C1/CN2CC[C@]34C(=Nc5ccc(OC)cc53)C2C[C@@H]1C4(CO)C(=O)OC (stereo partly drawn) | -1.6% | 
Oc1ccc2c3c1O[C@H]1c4[nH]c5c(N=C=S)cccc5c4C[C@@]4(O)[C@@H](C2)N(CC2CC2)CC[C@]314 | -3.86% | 
CO[C@@H]1[C@H](O)[C@@H](O[C@@H]2C[C@H]3CC[C@@H]4C(CC[C@]5(C)[C@@H](C6=CC(=O)OC6)CC[C@]45O)[C@@]3(C)[C@H](O)C2)O[C@H](C)[C@@H]1O (stereo partly drawn) | 0.926% [at 25.7 µM] | 
C[C@@H]1CCC/C=C/[C@H]2C[C@@H](O)C[C@@H]2[C@@H](O)/C=C/C(=O)O1 | 2.73% | 
C[C@]12CCC(=O)C=C1CC[C@@H]1[C@@H]2[C@@H](O)C[C@]2(C)C(=O)CC[C@@H]12 | 0.873% | 
CCC(C)(O)C1(C(=O)O)COC(=O)C1 (stereo not drawn) | 4.45% [at 86.2 µM] | 
COC(=O)C1=COC(C)C2CN3CCC4(C(=O)Nc5ccccc54)C3CC12 (stereo not drawn) | 0.912% | 
CC1(C)C(=O)N(c2ccc(C#N)c(C(F)(F)F)c2)C(=O)N1CCCCO | 0.31% | 
O=C1N[C@@H](Cc2ccccc2)CN2CCCC[C@@H]12 | -0.693% | 
CN1C(=O)CN=C(c2ccccc2Cl)c2cc(Cl)ccc21 | -3.48% | 
